According to PubChem BioAssay AID1159580 (chemical genetic matrix, 2015):
Several values for one entry are separate records, joined by “and”; a condition that tells them apart may be missing. Equal entries are not always repeated. In all, about 5,500 compounds went through this assay and about 2,000 (36%) were called active. About 18% were inconclusive and are not listed. Rule as the data show it: active = normalized growth mostly below about 0.91 (no sharp cut-off); inconclusive = no clear call, values can overlap the other calls; inactive = mostly above about 0.92. This is one part of the list.

Test: chemical genetic growth profiling, strain panel (AID 1159580);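 also: tested at 20 µM; growth read once vehicle control cultures reached saturation at 30 °C; 1 = growth at the plate median or of vehicle wells; lower values mean less growth of the strain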
Conditions: S. cerevisiae deletion strains, growth OD

Measured: normalized growth

O=C1NC(=O)C(=O)C(=O)N1
inactive: locus YAL013W, strain DEP1, hits give low values 1.01 | locus YAL021C, strain ccr4, hits give low values 1 | locus YAL026C, strain drs2, hits give low values 0.991 | locus YAL030W, strain snc1, hits give low values 0.989 | locus YBL061C, strain skt5, hits give low values 0.984 | locus YBR009C, strain hhf1, hits give low values 0.997 | locus YBR021W, strain FUR4, hits give low values 1.03 | locus YBR023C, strain chs3, hits give low values 0.997 | locus YBR171W, strain sec66, hits give low values 0.979 | locus YBR229C, strain ROT2, hits give low values 1.01 | locus YBR231C, strain swc5, hits give low values 0.986 | locus YBR279W, strain paf1, hits give low values 0.993 | locus YCL011C, strain gbp2, hits give low values 0.996 | locus YCL016C, strain dcc1, hits give low values 0.995 | locus YCL029C, strain bik1, hits give low values 0.984 | locus YCL061C, strain MRC1, hits give low values 0.988 | locus YCL069W, strain vba3, hits give low values 0.989 | locus YCR088W, strain abp1, hits give low values 0.984 | locus YDL005C, strain med2, hits give low values 0.984 | locus YDL035C, strain GPR1, hits give low values 1.03 | locus YDL040C, strain nat1, hits give low values 0.988 | locus YDL074C, strain BRE1, hits give low values 1.04 | locus YDL101C, strain DUN1, hits give low values 1.02 | locus YDL134C, strain PPH21, hits give low values 1.02 | locus YDL185W, strain tfp1, hits give low values 1 | locus YDL192W, strain arf1, hits give low values 0.998 | locus YDR001C, strain nth1, hits give low values 0.981 | locus YDR069C, strain doa4, hits give low values 0.998 | locus YDR101C, strain arx1, hits give low values 0.995 | locus YDR137W, strain rgp1, hits give low values 0.999 | locus YDR150W, strain NUM1, hits give low values 1.02 | locus YDR159W, strain sac3, hits give low values 0.986 | locus YDR162C, strain NBP2, hits give low values 1.02 | locus YDR195W, strain ref2 0.962 | locus YDR297W, strain sur2, hits give low values 0.999 | locus YDR318W, strain mcm21, hits give low values 0.993 | locus YDR334W, strain swr1, hits give low values 0.99 | locus YDR335W, strain msn5, hits give low values 0.995 | locus YDR388W, hits give low values 0.98 | locus YDR392W, strain spt3, hits give low values 0.979 | locus YDR502C, strain sam2, hits give low values 1.01 | locus YEL003W, strain gim4, hits give low values 0.989 | locus YEL037C, strain rad23, hits give low values 0.996 | locus YEL061C, strain CIN8 (second series), hits give low values 0.983 | locus YEL061C, strain CIN8, hits give low values 1.01 | locus YER015W, strain faa2, hits give low values 0.992 | locus YER016W, strain bim1, hits give low values 0.99 | locus YER110C, hits give low values 0.988 | locus YER111C, strain swi4, hits give low values 0.986 | locus YER155C, strain BEM2 (second series), hits give low values 0.98 | locus YER155C, strain BEM2, hits give low values 1.01 | locus YER167W, strain BCK2, hits give low values 1.03 | locus YFR010W, strain ubp6, hits give low values 0.974 | locus YGL078C, strain dbp3, hits give low values 0.985 | locus YGL086W, strain mad1, hits give low values 1.01 | locus YGL167C, strain pmr1, hits give low values 0.987 | locus YGL173C, strain kem1, hits give low values 0.969 | locus YGL227W, strain vid30, hits give low values 0.975 | locus YGL240W, strain doc1, hits give low values 0.99 | locus YGL248W, strain PDE1, hits give low values 1.02 | locus YGL253W, strain hxk2, hits give low values 0.993 | locus YGR078C, strain PAC10, hits give low values 1.02 | locus YGR135W, strain pre9, hits give low values 1 | locus YGR229C, strain SMI1, hits give low values 1.03 | locus YGR252W, strain gcn5, hits give low values 1.03 | locus YHR013C, strain ard1, hits give low values 0.991 | locus YHR027C, strain rpn1, hits give low values 0.984 | locus YHR030C, strain SLT2, hits give low values 1.01 and 0.971 | locus YHR079C, strain IRE1 (second series), hits give low values 0.991 | locus YHR079C, strain IRE1, hits give low values 0.971 | locus YHR094C, strain hxt1, hits give low values 0.994 | locus YHR129C, strain ARP1, hits give low values 1.01 | locus YHR142W, strain chs7, hits give low values 0.988 | locus YHR200W, strain rpn10, hits give low values 0.993 | locus YIL066C, strain RNR3, hits give low values 1.03 | locus YIL073C, strain SPO22, hits give low values 0.994 | locus YIL125W, strain kgd1, hits give low values 1 | locus YIR030C, strain dcg1, hits give low values 0.992 | locus YJL092W, strain hpr5, hits give low values 0.991 | locus YJL095W, strain BCK1 (second series), hits give low values 1 | locus YJL095W, strain BCK1, hits give low values 1.01 and 0.96 | locus YJL115W, strain asf1, hits give low values 0.978 | locus YJL129C, strain trk1, hits give low values 1 | locus YJL134W, strain LCB3, hits give low values 1.01 | locus YJL154C, strain vps35, hits give low values 0.985 | locus YJL164C, strain tpk1, hits give low values 1.01 | locus YJL166W, strain qcr8, hits give low values 1 | locus YJL168C, strain set2, hits give low values 0.988 | locus YJL187C, strain SWE1 (second series), hits give low values 1.01 | locus YJL187C, strain SWE1, hits give low values 0.989 | locus YJR043C, strain POL32, hits give low values 1 | locus YJR066W, strain TOR1, hits give low values 0.974
